Most compounds without a hit are left out; they make up all but 1.2% or so of the library.
RGS7-Gao – regulators of human RGS7-Galphao interaction | P09471 | AID 1439 | 220,000 tested, 0.35% active | binding response (% of control), % at 10 µM | Multiplexed bead flow cytometry, RGS7-Galphao binding; actives lie on both sides; in the data active = binding response below about 49% or above about 150%; inconclusive = no clear call, values can overlap the other calls; inactive = in between;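 note: fluorescent Galphao held in activated GDP-AlF4 state binding bead-coupled RGS7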
Target sequence (P09471 whole entry, looked up): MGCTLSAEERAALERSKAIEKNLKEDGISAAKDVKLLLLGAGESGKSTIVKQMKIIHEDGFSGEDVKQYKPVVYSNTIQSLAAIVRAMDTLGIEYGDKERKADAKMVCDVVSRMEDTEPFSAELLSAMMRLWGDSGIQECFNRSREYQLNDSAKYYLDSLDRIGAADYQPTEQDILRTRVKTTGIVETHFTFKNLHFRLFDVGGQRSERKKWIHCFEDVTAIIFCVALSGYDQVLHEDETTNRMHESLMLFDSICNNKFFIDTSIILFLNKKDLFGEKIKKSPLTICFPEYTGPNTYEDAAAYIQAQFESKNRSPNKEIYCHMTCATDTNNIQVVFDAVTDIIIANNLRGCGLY
RGS16-Gao – modulates binding between human RGS16 and Galphao; bead-based flow cytometry RGS16-Galphao binding, fluorescence; actives lie on both sides; O15492+P09471; 220,000 tested, 0.38% active; binding response (% of control), % at 10 µM;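 note: Galphao activated by GDP with aluminum fluoride before binding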
RGS8-Gao reg – modulates binding of RGS8 to human Galphao | P09471 | multiplexed bead flow cytometry; actives lie on both sides | response (percent of control binding), % at 10 µM | 220,000 tested, 0.34% active | AID 1423; in the data active = response below about 60% or above about 140%; inactive = in between;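 note: Galphao activated as the GDP aluminium fluoride complex binding bead-coupled RGS8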
Avidin fluor – compound fluoresces at 488/530 nm on avidin beads; fluorescence (KMESF) at 10 µM; compound fluorescence 488/530 nm, flow cytometry; hits give high values; 220,000 tested, 0.38% active; in the data active = fluorescence above about 47
RGS4-Gao reg – human RGS4-Galphao interaction regulation; 220,000 tested, 0.33% active; Multiplexed bead flow cytometry, RGS4-Galphao binding; actives lie on both sides; binding response (% of control), % at 10 µM; P09471; AID 1415; in the data active = binding response below about 49% or above about 150%; inactive = in between;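 note: fluorescent Galphao activated with aluminum fluoride binding bead-coupled RGS4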
GSH bead fluor – compound fluoresces at 488/530 nm on GSH beads. GSH beads flow cytometry, compound fluorescence 488/530 nm; hits give high values. fluorescence (KMESF) at 10 µM. 190,000 tested, 0.25% active. AID 1776; in the data active = fluorescence above about 89;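 note: glutathione beads carrying GST-tagged Bcl family fusion proteins plus one bare bead set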
RGS4-Gao HTS – regulators of human RGS4-Galphao interaction; 1,600 tested, 99% active; AID 1504; RGS4–Galpha-o binding response, % at 10 µM; shares compounds with RGS16-Gao; multiplexed bead flow cytometry, RGS–Galpha-o binding;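 note: fluorescently labeled Galpha-o bound to GDP with aluminium fluoride binding biotinylated RGS beads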
Avidin counter – interferes with biotinylated probe binding to avidin beads; shares compounds with RGS16-Gao; streptavidin beads, fluorescein-biotin binding, flow cytometry; inhibition, % at 10 µM; 1,700 tested, under 10 active;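 active = inhibition above 50%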;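 note: median green fluorescence of gated singlet beads compared with DMSO control wells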
RGS8-Gao confirm – RGS8-Galphao interaction regulation, single point confirmation | shares compounds with RGS16-Gao | bead-based flow cytometry RGS8-Galphao binding, fluorescence; actives lie on both sides | binding response (% of control), % at 10 µM | 1,700 tested, 3% active; in the data active = binding response below about 72% or above about 130%; inactive = in between;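 note: Galphao activated as GDP AlF4 complex before binding bead RGS8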
RGS7-Gao confirm – confirmation of regulators of human RGS7-Galphao interaction; shares compounds with RGS16-Gao; bead-based flow cytometry RGS7-Galphao binding; actives lie on both sides; response (percent of control binding), % at 10 µM; 1,700 tested, 7.8% active; AID 1837; in the data active = response below about 75% or above about 130%; inactive = in between;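 note: fluorescent Galphao activated with GDP and aluminum fluoride binding bead-coupled RGS7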
RGS16-Gao single – confirmation of regulators of human RGS16-Galphao interaction. shares compounds with RGS16-Gao. bead-based flow cytometry, RGS16-Galphao binding; actives lie on both sides. response (% of control binding), % at 10 µM. 1,700 tested, 4% active. AID 1838; in the data active = response below about 74% or above about 130%; inactive = in between;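 note: Galphao activated as the GDP aluminium fluoride complex binding bead-coupled RGS16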
RGS4-Gao confirm – confirmation of regulators of human RGS4-Galphao interaction. 1,700 tested, 4% active. binding response (% of control), % at 10 µM. shares compounds with RGS16-Gao. RGS4-Galphao binding, multiplexed bead flow cytometry; actives lie on both sides. AID 1840; in the data active = binding response below about 74% or above about 130%; inactive = in between
RGS19-Gao single – RGS19-Galphao interaction regulation, single point confirmation | shares compounds with RGS16-Gao | bead-based flow cytometry RGS19-Galphao binding; actives lie on both sides | response (percent of control binding), % at 10 µM | 1,700 tested, 5% active | AID 1841; in the data active = response below about 50% or above about 160%; inactive = in between
Target sequence (P09471 whole entry, looked up): as above
Target sequence (P49795 whole entry, looked up): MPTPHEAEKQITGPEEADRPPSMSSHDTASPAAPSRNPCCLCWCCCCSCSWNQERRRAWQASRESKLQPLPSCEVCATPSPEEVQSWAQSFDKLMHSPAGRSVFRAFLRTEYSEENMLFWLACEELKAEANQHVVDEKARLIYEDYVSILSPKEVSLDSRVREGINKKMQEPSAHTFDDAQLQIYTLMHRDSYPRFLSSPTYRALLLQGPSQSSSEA
A number is an active result; [ ] = another dose, or the depositor's remark. Unless noted, the rule behind the calls is not given here.

How did O=C(CSc1nc2ncccc2[nH]1)c1cccc([N+](=O)[O-])c1 do in these assays?
RGS7-Gao: inactive; RGS16-Gao: inactive; RGS8-Gao reg: inactive; Avidin fluor: inactive; RGS4-Gao reg: inactive; GSH bead fluor: inactive

Results for CC(C)(C)NC(=O)COC(=O)c1ccc(Cl)nc1 ?
GSH bead fluor: inactive; Avidin counter: inactive; RGS8-Gao confirm: inactive; RGS7-Gao confirm: 63.7; RGS16-Gao single: inactive; RGS4-Gao confirm: inactive; RGS19-Gao single: 45.0

What do the screens show for `CC1CCC2(CC1)C(Nc1cccc(Cl)c1)=NC(=S)N2CC#N` (stereo unspecified)?
RGS7-Gao: inactive; RGS16-Gao: inactive; RGS8-Gao reg: inactive; Avidin fluor: inactive; RGS4-Gao reg: inactive; GSH bead fluor: inactive

How did O=C(NCc1cccnc1)C(=O)N/N=C/c1ccccc1[N+](=O)[O-] do in these assays?
RGS7-Gao: inactive; RGS16-Gao: inactive; RGS8-Gao reg: inactive; Avidin fluor: inactive; RGS4-Gao reg: inactive; GSH bead fluor: inactive

What do the screens show for `CC1Cc2ccccc2N1C(=S)NC(=O)C1(C)CC1(Cl)Cl` (stereo unspecified)?
RGS7-Gao: 13; RGS16-Gao: 7.2; RGS8-Gao reg: 31; Avidin fluor: inactive; RGS4-Gao reg: 8.4; GSH bead fluor: inactive; Avidin counter: inactive; RGS8-Gao confirm: inactive; RGS7-Gao confirm: inactive; RGS16-Gao single: inactive; RGS4-Gao confirm: inactive; RGS19-Gao single: inactive

How did COc1ccc(NC(=O)c2cc3c(=O)n(C)c4ccccc4c3s2)cc1OC do in these assays?
RGS7-Gao: inactive; RGS16-Gao: inactive; RGS8-Gao reg: inactive; RGS4-Gao reg: inactive; GSH bead fluor: inactive

Results for CCCCC(=O)NC(=O)NC(c1ccccc1)c1ccccc1 ?
RGS7-Gao: inconclusive; RGS16-Gao: inactive; RGS8-Gao reg: inactive; Avidin fluor: inactive; RGS4-Gao reg: inactive

How did COC(=O)c1cc(NC(=O)CN(c2ccc(OC)cc2)S(=O)(=O)c2ccc(F)cc2)ccc1Cl do in these assays?
GSH bead fluor: inactive

Results for COc1ccc2[nH]c(=O)c(COC(=O)c3cccs3)cc2c1 ?
RGS7-Gao: 20.4; RGS16-Gao: inactive; RGS8-Gao reg: 22.5; Avidin fluor: inactive; RGS4-Gao reg: 20.9; GSH bead fluor: inactive; Avidin counter: inactive; RGS8-Gao confirm: inactive; RGS7-Gao confirm: inactive; RGS16-Gao single: inactive; RGS4-Gao confirm: inactive; RGS19-Gao single: inactive

How did Cc1ccc(C(=O)NC(C#N)=C(Cl)Cl)cc1 do in these assays?
RGS7-Gao: inactive; RGS16-Gao: inactive; RGS8-Gao reg: inactive; Avidin fluor: inactive; RGS4-Gao reg: inactive; GSH bead fluor: inactive

How did O=C(NN=C1CCCCCC1)c1ccc(Br)o1 do in these assays?
RGS7-Gao: inactive; RGS16-Gao: 326.8[activator]; RGS8-Gao reg: 140.8[activator]; Avidin fluor: inactive; RGS4-Gao reg: inactive; GSH bead fluor: inactive; RGS4-Gao HTS: 115.2; Avidin counter: inactive; RGS8-Gao confirm: inactive; RGS7-Gao confirm: inactive; RGS16-Gao single: inactive; RGS4-Gao confirm: inactive; RGS19-Gao single: inactive

Results for COC(=O)c1ccc2c(c1)N(C)S(=O)(=O)c1cnc(SCC(=O)C(C)(C)C)nc1-2 ?
RGS7-Gao: inconclusive; RGS16-Gao: inactive; RGS8-Gao reg: inactive; Avidin fluor: inactive; RGS4-Gao reg: inactive

How did S=c1[nH]nc(-c2ccc3ccccc3n2)n1-c1ccc(Cl)cc1 do in these assays?
RGS7-Gao: inactive; RGS16-Gao: 176.9[activator]; RGS8-Gao reg: inactive; Avidin fluor: inactive; RGS4-Gao reg: inactive; GSH bead fluor: inactive; RGS4-Gao HTS: 110.4; Avidin counter: inactive; RGS8-Gao confirm: inactive; RGS7-Gao confirm: inactive; RGS16-Gao single: inactive; RGS4-Gao confirm: inactive; RGS19-Gao single: inactive

What do the screens show for `COCCNC(=O)C(c1ccc(Cl)cc1)N(CCOC)C(=O)CCC(=O)Nc1nccs1` (stereo unspecified)?
RGS7-Gao: inactive; RGS16-Gao: inactive; RGS8-Gao reg: inactive; Avidin fluor: inactive; RGS4-Gao reg: inactive; GSH bead fluor: inactive

How did COc1ccc(NC(=S)N(Cc2cccnc2)Cc2cc3cc(OC)c(OC)cc3[nH]c2=O)cc1 do in these assays?
RGS7-Gao: inactive; RGS16-Gao: inactive; RGS8-Gao reg: inactive; Avidin fluor: inactive; RGS4-Gao reg: inactive; GSH bead fluor: inactive

What do the screens show for `Cc1cccc(NC(=O)C2Cc3ccccc3CN2C(=O)OCc2ccccc2)c1C` (stereo unspecified)?
RGS7-Gao: inactive; RGS16-Gao: 12; RGS8-Gao reg: inactive; Avidin fluor: inactive; RGS4-Gao reg: inactive; GSH bead fluor: inactive; RGS4-Gao HTS: 91; Avidin counter: inactive; RGS8-Gao confirm: inactive; RGS7-Gao confirm: inactive; RGS16-Gao single: inactive; RGS4-Gao confirm: inactive; RGS19-Gao single: inactive

What do the screens show for `CCC(C)Sc1nc(O)cc(=O)[nH]1` (stereo unspecified)?
RGS7-Gao: 248.1[activator]; RGS16-Gao: inactive; RGS8-Gao reg: inactive; Avidin fluor: 239; RGS4-Gao reg: inactive; GSH bead fluor: inactive; RGS4-Gao HTS: 110.5; Avidin counter: inactive; RGS8-Gao confirm: inactive; RGS7-Gao confirm: inactive; RGS16-Gao single: inactive; RGS4-Gao confirm: inactive; RGS19-Gao single: inactive

How did Cc1oc(-c2ccc(Cl)cc2)cc1C(=O)/C(C#N)=C/Nc1ccccc1 do in these assays?
RGS7-Gao: inconclusive; RGS16-Gao: inactive; RGS8-Gao reg: inactive; Avidin fluor: inactive; RGS4-Gao reg: inactive

Screens as filed in PubChem BioAssay.
